Data taken from PubChem BioAssay (NCATS).
“And” between values parts separate entries of the source, which are not always exact repeats. Equal entries are not always repeated. Records with an inconclusive call do not appear. The source holds several records for some structures; these can differ, active in one and inactive in another. The source made the active and inactive calls. Unless noted, calls come from the whole dose curve; as a rule, active = well fitted curve in the direction sought with a large enough effect; inconclusive = small, poorly fitted or top-dose-only effect, or another doubt; inactive = no such curve, though single readings can be large; an effect the other way counts as inactive or inconclusive.

What was measured:
[1] = qHTS Assay for Lipid Storage Modulators (AID 1519; calls by dose curve; note: potency is the fitted concentration of half-maximal effect; for activity change, negative = inhibition: % is set by controls: 0 for no effect and ±100 for the full control effect); settings: Drosophila S3 cells, BODIPY lipid droplet/cell ratio, laser cytometry, cells loaded with oleic acid
In short: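 Cells seeded at 5,000 per well were treated with compounds over a concentration series and loaded with oleic acid (400 uM, as added). Lipid droplet fluorescence (488 nm excitation, 500-530 nm channel) was read by laser-scanning cytometry and normalized to 20 uM Triacsin C.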

[2] = target: Alpha-galactosidase A (Homo sapiens) (UniProt P06280); assay: Counterscreen for Glucocerebrosidase Inhibitors: qHTS Assay for Human alpha-Galactosidase at pH 4.5 (AID 992); settings: purified enzyme, fluorogenic substrate; series mostly up to 76.9 µM; note: 0% is about no effect
In short: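 Quantitative HTS: compounds tested from 0.7 nM up to 77 uM against 2 nM enzyme with 80 uM 4-MU alpha-D-galactopyranoside. The 20 min room-temperature reaction is stopped with 1M NaOH/1M glycine, pH 10.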

[3] = target: alpha-glucosidase (Oryza sativa, rice) (UniProt Q653V4); assay: Counterscreen for Glucocerebrosidase Inhibitors: qHTS Assay for Rice alpha-Glucosidase at pH 5.0 (AID 997); settings: rice alpha-glucosidase enzyme activity; series mostly up to 76.9 µM;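 note: 0% = full activity with enzyme and -100% = basal without enzyme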
In short: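 Rice alpha-glucosidase (4 nM final) with 400 uM 4-methylumbelliferyl-alpha-D-glucopyranoside in citrate buffer pH 5.0, 20 min at room temperature, stopped at pH 10; fluorescence 365/440 nm, compounds 0.7 nM–77 uM, AC50 from Hill fits.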

[4] = target: Alpha-galactosidase (Coffea arabica) (UniProt Q42656); assay: Counterscreen for Glucocerebrosidase Inhibitors: qHTS Assay for Coffee Bean alpha-Galactosidase at pH 5.9 (AID 998); settings: coffee bean alpha-galactosidase enzyme assay; series mostly up to 76.9 µM;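 note: plate controls were uninhibited enzyme for no effect and no-enzyme basal signal for full effect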
In short: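 Green coffee bean enzyme (2 nM) with 4-methylumbelliferyl alpha-D-galactopyranoside (80 uM) in 50 mM citric acid, 0.005% Tween-20, pH 5.9, 20 min at room temperature; compounds 0.7 nM–77 uM. Stopped at pH 10, fluorescence Ex365/Em440; Hill-fit AC50.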

[5] = Validation of Assay for Modulators of Lamin A Splicing (AID 1459; active = well fitted curve in the direction sought with a large enough effect in the signal ratio; the % refers to the signal ratio;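 note: cells exposed to compound for two days before reading; 0% is about no effect; ratio rise marks activators and ratio drop marks inhibitors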); settings: Lamin A splicing dual RFP/GFP fluorescence reporter; series mostly up to 9.22 µM
In short: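 S3 HeLa stably expressing lamin A-EGFP splicing minigene and DsRed2, 600 cells/well in Opti-MEM with 2% FBS, treated 48 h at 37C; laser-scanning cytometry gives GFP/RFP total intensity ratio; ancitabine positive control, 0.5% DMSO vehicle.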

[6] = target: DNA repair nuclease/redox regulator APEX1 (Homo sapiens) (UniProt P27695); assay: qHTS Validation Assay for Inhibitors of the Human Apurinic/apyrimidinic Endonuclease 1 (APE1) (AID 1705;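 note: TAMRA fluorescence gain over two minutes as APE1 cuts a quenched THF abasic duplex; % is set by controls: 0 for no effect and ±100 for the full control effect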); settings: purified APE1 endonuclease activity, fluorescence, titration; series mostly up to 57.1 µM
In short: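 Fluorogenic double-stranded THF abasic-site substrate (5'-TAMRA/3'-BHQ-2), 50 nM final. Enzyme preincubated with compound 15 min at room temperature, then substrate added. Kinetic fluorescence (ex 525/em 598 nm) read three times at 60 s intervals; activity taken as third-minus-first read difference.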

[7] = Counterscreen for APE1 Inhibitors: Fluorescent Dye Displacement Validation Assay (AID 1707); settings: fluorescent dye displacement from DNA; series mostly up to 57.1 µM; note: potency is the fitted concentration of half-maximal effect;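 for activity change, negative = inhibition: plate controls were ThO with dsDNA and no compound for no effect and ThO without dsDNA for full effect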
In short: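 Compounds are scored by their ability to displace Thiazole Orange (250 nM) from a 50 nM TAMRA-tagged duplex bearing a tetrahydrofuran abasic site. Buffer is 50 mM Tris-HCl pH7.5, 50mM NaCl, 2 mM MgCl2, 0.01% Tween-20.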

[8] = target: Endonuclease 4 (Escherichia coli (strain K12)) (UniProt P0A6C1); assay: Counterscreen for APE1 Inhibitors: qHTS Validation Assay for Inhibitors of Endonuclease IV (AID 1708); note: % is set by controls: 0 for no effect and ±100 for the full control effect; settings: E. coli endonuclease IV, DNA cleavage fluorescence; series mostly up to 57.1 µM
In short: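 Cleavage of a quenched abasic-site DNA duplex (50 nM, 5'-TAMRA, 3'-BHQ-2) by 2 nM enzyme is followed as fluorescence increase. Compounds are preincubated with enzyme 15 min at room temperature before substrate addition.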

[9] = qHTS for differential inhibitors of proliferation of Plasmodium falciparum line 7G8 (AID 1815); settings: Plasmodium falciparum 7G8 proliferation inhibition; series mostly up to 28.7 µM;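 note: parasite growth measured after three days of incubation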; note: potency is the fitted concentration of half-maximal effect;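 for activity change, negative = inhibition: plate controls were vehicle wells for no effect and reference inhibitor wells for full effect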
[10] = qHTS for differential inhibitors of proliferation of Plasmodium falciparum line 3D7 (AID 1876); note: potency is the fitted concentration of half-maximal effect; settings: P. falciparum 3D7 proliferation inhibition; series mostly up to 28.7 µM
[11] = qHTS for differential inhibitors of proliferation of Plasmodium falciparum line Dd2 (AID 1882); settings: Potency: Plasmodium falciparum Dd2 proliferation inhibition; series mostly up to 28.7 µM; note: nearly all actives have a fitted effect of over 65% in size; note: potency is the fitted concentration of half-maximal effect;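 for activity change, negative = inhibition: compound exposure of 72 h on infected erythrocytes; plate controls were DMSO vehicle for no effect and 0.29 µM artemisinin for full effect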
In short: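 SYBR Green I DNA fluorescence read-out, ex 485/em 535 nm. Signals were normalized to 0.29 uM artemisinin and DMSO wells, then corrected using vehicle-only plates flanking each stack. Parasite growth ran 72 h in erythrocytes before lysis.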

[12] = qHTS for differential inhibitors of proliferation of Plasmodium falciparum line HB3 (AID 1886); settings: Potency: Plasmodium falciparum HB3 proliferation inhibition; series mostly up to 28.7 µM;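 note: parasites grown with compound for 72 h before SYBR Green readout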; note: potency is the fitted concentration of half-maximal effect;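 for activity change, negative = inhibition: plate controls were vehicle for no effect and reference inhibitor for full effect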
[13] = qHTS Assay for Modulators of Human Peripheral Myelin Protein 22 (PMP22) Expression/Activity (AID 1967; active = well fitted curve in the direction sought with a large enough effect in the signal ratio; the % refers to the signal ratio;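 note: 0% = untreated cells and 100% end not stated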); settings: Cell-based PMP22 reporter, dual-color luciferase ratio, mouse Pmp22 promoter in mouse Schwann cells; series mostly up to 115 µM
In short: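 Mouse MSC80 Schwann cells carrying Pmp22 promoter–green click beetle luciferase plus EF-alpha–red luciferase control, dosed 24 h at 37 °C. Dual-filter luminescence, overlap-corrected; %Activity from green/red ratio normalised to untreated cells, concentration-response curves fitted.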

[14] = qHTS for differential inhibitors of proliferation of Plasmodium falciparum line GB4 (AID 1816); settings: Potency: Plasmodium falciparum GB4 proliferation inhibition; series mostly up to 28.7 µM;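 note: parasite growth measured after 72 h incubation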; note: potency is the fitted concentration of half-maximal effect;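 for activity change, negative = inhibition: 0% = vehicle DMSO and -100% = reference inhibitor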
[15] = qHTS for differential inhibitors of proliferation of Plasmodium falciparum line D10 (AID 1877); settings: series mostly up to 28.7 µM;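 note: parasites grown with compound for 72 h before DNA staining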; note: potency is the fitted concentration of half-maximal effect;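 for activity change, negative = inhibition: plate controls were vehicle wells for no effect and reference inhibitor wells for full effect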
[16] = qHTS for differential inhibitors of proliferation of Plasmodium falciparum line W2 (AID 1883); settings: Potency: Plasmodium falciparum W2 proliferation inhibition; series mostly up to 28.7 µM;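 note: potency is the fitted concentration of half-maximal effect; parasites grown with compound for 72 h before lysis and staining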
[17] = measured here: cell count channel max response
[18] = measured here: lipid channel max response

Alpha-galactosidase (Coffea arabica), sequence (Q42656 whole entry, looked up): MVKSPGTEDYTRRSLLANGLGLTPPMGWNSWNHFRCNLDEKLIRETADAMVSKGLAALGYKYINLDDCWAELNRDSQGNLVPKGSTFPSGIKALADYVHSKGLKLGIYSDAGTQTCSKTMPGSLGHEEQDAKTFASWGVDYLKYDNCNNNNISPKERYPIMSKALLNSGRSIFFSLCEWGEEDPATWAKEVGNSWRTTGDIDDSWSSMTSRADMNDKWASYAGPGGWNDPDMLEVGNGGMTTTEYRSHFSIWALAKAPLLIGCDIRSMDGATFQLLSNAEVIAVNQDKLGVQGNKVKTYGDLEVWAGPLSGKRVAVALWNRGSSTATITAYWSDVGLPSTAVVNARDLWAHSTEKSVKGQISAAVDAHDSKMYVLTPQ
Alpha-galactosidase A (Homo sapiens), sequence (P06280 whole entry, looked up): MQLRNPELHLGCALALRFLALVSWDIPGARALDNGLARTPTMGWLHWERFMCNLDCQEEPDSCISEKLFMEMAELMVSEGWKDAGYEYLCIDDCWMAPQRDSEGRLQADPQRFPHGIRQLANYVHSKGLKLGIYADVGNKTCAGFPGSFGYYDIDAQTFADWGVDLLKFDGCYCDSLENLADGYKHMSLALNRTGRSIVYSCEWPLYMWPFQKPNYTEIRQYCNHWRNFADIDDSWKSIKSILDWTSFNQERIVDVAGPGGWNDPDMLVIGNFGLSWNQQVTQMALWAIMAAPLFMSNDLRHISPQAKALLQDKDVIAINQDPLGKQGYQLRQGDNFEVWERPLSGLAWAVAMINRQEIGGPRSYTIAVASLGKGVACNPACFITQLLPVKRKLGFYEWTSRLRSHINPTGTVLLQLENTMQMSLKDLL
DNA repair nuclease/redox regulator APEX1 (Homo sapiens), sequence (P27695 whole entry, looked up): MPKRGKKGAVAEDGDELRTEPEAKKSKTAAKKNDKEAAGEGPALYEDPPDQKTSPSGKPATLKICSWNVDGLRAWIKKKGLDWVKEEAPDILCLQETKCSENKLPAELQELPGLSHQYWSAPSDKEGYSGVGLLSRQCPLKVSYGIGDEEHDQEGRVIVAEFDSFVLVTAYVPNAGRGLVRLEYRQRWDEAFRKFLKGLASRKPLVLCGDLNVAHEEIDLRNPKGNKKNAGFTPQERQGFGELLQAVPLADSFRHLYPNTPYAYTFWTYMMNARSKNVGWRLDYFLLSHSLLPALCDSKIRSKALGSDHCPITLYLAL

CCC(COC(=O)c1cc(OC)c(OC)c(OC)c1)(c1ccccc1)N(C)C (stereo unspecified)
activity change, negative = inhibition ([1]; at 57.5 µM (top of the series)): 6.16% (inactive) | max response [1, 17]: -7.6% | max response [1, 18]: -1.9%

COc1ccccc1N1CCNCC1
outcome [2]: inactive | outcome [3]: inactive | outcome [4]: inactive | outcome [5]: inactive | activity change, negative = inhibition ([1]; at 57.5 µM (top of the series)): 3.26% (inactive) and 0.382% (inactive) | max response [1, 17]: 10.9% and -13.3% | max response [1, 18]: 15.1% and -12.9% | outcome [6]: inactive | Potency [7]: inactive | outcome [8]: inactive | Potency [9]: inactive | Potency [10]: inactive | Potency [11]: inactive | Potency [12]: inactive | outcome [13]: inactive

Cc1ccc(S(=O)(=O)N[C@@H](CCCCN)C(=O)CCl)cc1
outcome [2]: inactive | outcome [3]: inactive | outcome [4]: inactive | activity change, negative = inhibition ([1]; at 57.5 µM (top of the series)): -0.107% (inactive) | max response [1, 17]: 1.11% | max response [1, 18]: 0.09% | outcome [6]: inactive | Potency [7]: inactive | outcome [8]: inactive | Potency [9]: inactive | Potency [14]: inactive | Potency [15]: inactive | Potency [11]: inactive | Potency [12]: inactive

CC(C)CC(N(C)C)C1(c2ccc(Cl)cc2)CCC1 (stereo unspecified)
activity change, negative = inhibition ([1]; at 57.5 µM (top of the series)): 0.545% (inactive) | max response [1, 17]: 5.29% | max response [1, 18]: 6.62%

CC(C)=CC1C(C(=O)OCc2cccc(Oc3ccccc3)c2)C1(C)C (stereo unspecified)
activity change, negative = inhibition ([1]; at 57.5 µM (top of the series)): 8.71% (inactive) | max response [1, 17]: 10.5% | max response [1, 18]: 23.2%

CC[N+]1(C)CCCC(OC(=O)C(O)(c2ccccc2)c2ccccc2)C1 (stereo unspecified)
activity change, negative = inhibition ([1]; at 57.5 µM (top of the series)): 8.59% (inactive) | max response [1, 17]: 5.8% | max response [1, 18]: 23.3%

CN1C[C@H](CNC(=O)OCc2ccccc2)C[C@@H]2c3cccc4c3c(cn4C)C[C@H]21
outcome [2]: inactive | outcome [3]: inactive | outcome [4]: inactive | activity change, negative = inhibition ([1]; at 57.5 µM (top of the series)): 1.3% (inactive) | max response [1, 17]: -34% | max response [1, 18]: -33% | outcome [6]: inactive | Potency [7]: inactive | Potency [9]: 5.01 µM (active) | Potency [14]: 7.08 µM (active) | Potency [10]: 2.51 µM (active) | Potency [15]: 11.2 µM (active) | Potency [11]: 10 µM (active) | Potency [16]: 3.98 µM (active) | Potency [12]: 11.2 µM (active)

O=c1c(O)c(-c2ccc(O)c(O)c2)oc2cc(O)cc(O)c12
outcome [4]: inactive | activity change, negative = inhibition ([1]; at 57.5 µM (top of the series)): 8.54% (inactive) | Potency [1]: 39.8 µM (active) | max response [1, 17]: -77.5% and 18.5% | max response [1, 18]: -93.3% and 29.8% | Potency [7]: 2.51 µM (active) | Potency [9]: 3.55 µM (active) | Potency [14]: 2.51 µM (active) | Potency [10]: 3.55 µM (active) | Potency [15]: 7.08 µM (active) | Potency [11]: 8.91 µM (active) | Potency [16]: 4.47 µM (active) | Potency [12]: 2.82 µM (active)

Cc1cccc(C)c1NC1=NCCCS1
outcome [2]: inactive | outcome [3]: inactive | outcome [4]: inactive | outcome [5]: inactive | activity change, negative = inhibition ([1]; at 25.7 µM (top of the series)): 0.794% (inactive) | activity change, negative = inhibition ([1]; at 57.5 µM (top of the series)): 0.68% (inactive) | max response [1, 17]: 4% and -18.4% | max response [1, 18]: 4.95% and -18.3% | outcome [6]: inactive | Potency [7]: inactive | outcome [8]: inactive | Potency [9]: 7.94 µM (active) | Potency [14]: 14.1 µM (active) | Potency [10]: inactive | Potency [15]: inactive | Potency [16]: 5.01 µM (active) | Potency [12]: inactive
